Assay results as given in PubChem BioAssay AID488789 (Broad Institute, 2010).
Results with a measured potency or affinity are listed apart. Records with an inconclusive call do not appear. Active and inactive are the calls of the source.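 How the source made its calls: active means samples whose fitted half-maximal inhibition concentration is no more than ten times the top valid dose tested; inconclusive means flat response between -70 and -30, or invalid curve fit; inactive means flat within 30 of zero, potency above limit, or signal rising.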

Biological target: Trypsin (Sus scrofa) (UniProt P00761)
Sequence (P00761 whole entry, looked up): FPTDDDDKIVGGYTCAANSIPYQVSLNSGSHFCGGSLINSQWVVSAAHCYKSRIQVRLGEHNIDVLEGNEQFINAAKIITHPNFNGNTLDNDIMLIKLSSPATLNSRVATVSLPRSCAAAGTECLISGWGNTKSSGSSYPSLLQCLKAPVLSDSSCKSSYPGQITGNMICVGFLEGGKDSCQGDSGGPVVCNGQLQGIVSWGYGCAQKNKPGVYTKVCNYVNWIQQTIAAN
Test: porcine trypsin inhibitors, dose response, selectivity assay for Rce1 protease inhibitor project, biochemical, quenched peptide fluorescence, cherry-pick (AID 488789)
Conditions: quenched peptide cleavage fluorescence; series mostly up to 10 µM; activity change, negative = inhibition: at the top concentration

SMILES	activity change, negative = inhibition
Cc1ccc(-c2c(C(=O)N/N=C/c3cccc(Cl)c3)nnn2-c2nonc2N)cc1	3.16% (inactive)
CCCCOc1ccc(-c2cc(C(F)(F)F)c(C#N)c(SCC(=O)O)n2)cc1	40.4% (inactive)
CCOc1ccc2[nH]c(=O)c(CN(CCN3CCOCC3)Cc3nnnn3C(C)(C)CC)cc2c1	3.69% (inactive)
CN(C)CC(C)(C)CNC(=S)NCc1ccc2c(c1)OCO2	17.4% (inactive)
NC(=O)[C@@H]1CC2(CC(c3cccc(NC(=O)CC(c4ccccc4)c4ccccc4)c3)=NO2)CN1C(=O)c1ccc(Cl)cc1 (some centres not stated)	9% (inactive)
COC(C/C=C/[C@H](O)[C@@H](C)OCc1ccccc1)OC	3.98% (inactive)
CCOC(=O)c1cc(-c2ccccc2)sc1NC(=O)C(C)Sc1nnnn1C (configuration not stated)	7.62% (inactive)
Cc1cccc(OCCCN2C(=O)C(=O)c3cc(C)ccc32)c1	0.738% (inactive)
CC(C)c1c(C(=O)N/N=C/c2c[nH]c3ccccc23)nnn1-c1nonc1N	-3.47% (inactive)
COc1ccc(/C=N/NC(=O)c2ccc(Cl)cc2)cc1COC(C)=O	5.75% (inactive)
CCN1CCN(CC(O)COc2ccc3c(C)cc(=O)oc3c2)CC1 (configuration not stated)	11.8% (inactive)
Cc1cccc(NC(=O)C2(c3ccc([N+](=O)[O-])cc3)CCCC2)c1	6.69% (inactive)
CN1CCN(C(=S)NC(=O)c2ccccc2Cl)CC1	2.37% (inactive)
CCN(CC)c1ccc(C(=O)c2ccccc2C(=O)O)c(O)c1	-0.441% (inactive)
CCC1(c2ccccc2)NC(=O)N(CC(=O)Nc2ccc3c(C)cc(=O)oc3c2)C1=O (configuration not stated)	9.62% (inactive)
CC(=O)Oc1ccc(C(=O)Nc2ccc(S(=O)(=O)NCC3CCCO3)cc2)cc1 (configuration not stated)	4.09% (inactive)
COC(C/C=C/[C@H](O)[C@H](C)OCc1ccccc1)OC	27.8% (inactive)
